Bioassay records as filed in PubChem BioAssay.
Most compounds without a hit are left out; they make up all but 2.6% or so of the library.
Mcl1-Bid inh = disrupts binding of human Mcl-1 to Bid peptide | Q07820 | TR-FRET Mcl-1/Bid-Dy647 peptide binding, 1536-well | inhibition, % at 21.7 µM | 220,000 compounds, 0.97% hits | AID 1021;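 active = compounds that cut the binding signal by more than half at the single screening dose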;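 note: His-tagged Mcl-1 with europium anti-His antibody binding Bid BH3 peptide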
Target sequence (Q07820 whole entry, looked up): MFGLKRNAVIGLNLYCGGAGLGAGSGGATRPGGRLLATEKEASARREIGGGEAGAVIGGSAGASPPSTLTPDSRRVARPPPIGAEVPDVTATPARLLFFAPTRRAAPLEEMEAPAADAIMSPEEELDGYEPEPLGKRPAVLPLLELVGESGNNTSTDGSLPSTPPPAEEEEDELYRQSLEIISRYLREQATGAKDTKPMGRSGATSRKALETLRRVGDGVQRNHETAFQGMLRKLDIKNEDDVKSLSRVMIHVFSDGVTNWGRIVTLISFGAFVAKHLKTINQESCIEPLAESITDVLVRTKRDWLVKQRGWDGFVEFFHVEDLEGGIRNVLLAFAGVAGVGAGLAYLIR
MCL1-BIM inh = disrupts human MCL1 binding to BIM-BH3 peptide | Q07820 | GST-MCL1 / FITC-Bim-BH3 fluorescence polarization | inhibition, % at 10.9 µM | 320,000 compounds, 0.68% hits;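 active = inhibition above the mean inhibition of all tested compounds plus 3 SD, set per campaign, cut at about 40% in these data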;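 note: higher means more loss of mP so more displacement of Bim peptide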
eIF4E-4G inh = eIF4E/eIF4G interaction inhibition in translation initiation; inhibition, % at 21.7 µM; P63073+Q04637; 220,000 compounds, 0.37% hits; TR-FRET eIF4E-eIF4GI(517-606) binding, 2 h;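 active = inhibition above about 30%, limit read from the data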
14-3-3 Bad inh = disrupts binding of bovine 14-3-3 zeta to phospho-Bad peptide; P63103; TR-FRET 14-3-3zeta/Dy647-pBad peptide displacement, 1 h; inhibition, % at 21.7 µM; 220,000 compounds, 0.71% hits; AID 781;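 active = inhibition above about 70%, limit read from the data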
Target sequence (P63103 whole entry, looked up): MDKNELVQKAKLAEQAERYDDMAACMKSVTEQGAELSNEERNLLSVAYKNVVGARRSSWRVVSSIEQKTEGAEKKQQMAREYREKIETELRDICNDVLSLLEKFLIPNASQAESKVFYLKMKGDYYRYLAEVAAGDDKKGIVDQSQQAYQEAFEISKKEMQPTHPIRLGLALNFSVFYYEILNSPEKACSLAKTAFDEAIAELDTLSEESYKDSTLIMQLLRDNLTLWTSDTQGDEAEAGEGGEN
Mcl1-Noxa inh = Mcl-1/Noxa interaction inhibition; TR-FRET Mcl-1/Noxa peptide binding, 2 h; inhibition, % at 21.7 µM; 220,000 compounds, 1.5% hits;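 active = compounds that cut the protein-peptide binding signal by more than 50% relative to plate controls in a single-dose test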;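 note: His-tagged Mcl-1 with rhodamine Noxa BH3 peptide and terbium anti-His antibody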
Bim-Mcl-1 = human Bim-Mcl-1 interaction inhibition | inhibition, % at 10 µM | Bead-based flow cytometry, Bim peptide-Mcl-1 binding | Q07820 | 190,000 compounds, 0.1% hits | AID 1009; in the data active = inhibition above about 40%
Of the large screens only hits and unclear results are named; the others gave an inactive call.

O=c1oc2ccc3ccccc3c2cc1-c1nnc(-c2ccccc2)o1	none
CC(=O)c1cc(C#N)c(NCCCN(C)C)nc1C	Mcl1-Bid inh 56
Cc1ccc(-c2nnc(SCC(=O)N/N=C/c3ccc(C)s3)n2-c2ccc(C)cc2)cc1	Mcl1-Bid inh 97
COCCn1cnnc1SCC(=O)Nc1cccc(S(=O)(=O)N2CCCCCC2)c1	Mcl1-Bid inh 54
CC(=O)c1ccc(NC(=O)/C(=C\c2cccs2)NC(=O)c2ccco2)cc1	14-3-3 Bad inh 88
CC1CN(Cc2cc(=O)[nH]c(C(C)C)n2)CC(C)O1 (configuration not stated)	none
Oc1ccc(Cl)cc1N=Cc1sc2ccccc2c1Cl	none
COc1cc2c(=O)n(Cc3ccccc3)c(=O)n(CC(=O)NCc3ccco3)c2cc1OC	Mcl1-Bid inh 52 (no result: MCL1-BIM inh)
CCc1cc(C(=O)N=Nc2c(O)[nH]c3c(Br)cc(Br)cc23)c2ccccc2n1	none
COc1ccc(C(=O)NNC(=O)CN2CCC(n3nnc4cc(C(F)(F)F)ccc43)CC2)cc1	Mcl1-Noxa inh 52
CCN(CC)c1ccc(NC(=O)CSc2ccsc2[N+](=O)[O-])c(C)c1	Mcl1-Noxa inh 66
O=c1c(=NNc2ccccc2Cl)c(=O)c2ccccc12	Mcl1-Bid inh 56.8 (no result: MCL1-BIM inh)
Cc1ccc(SCc2cn3c(C)csc3n2)cc1	none
C[N+](C)(C)CCN(Cc1ccc(Cl)cc1)c1ccccn1	none
COc1ccc(-c2ncc3ccccn23)cc1OC	Mcl1-Bid inh 51
O=C(COC(=O)c1cc(Br)ccc1Cl)NC1CCCC1	none
COc1cc(OC)c(NC(=O)CCCn2c(=O)oc3ccccc32)cc1Cl	none
COc1ccc(S(=O)(=O)NCCc2nnc3ccc(SCC(=O)Nc4nc(C)cs4)nn23)cc1	none
COCCN(CC(=O)NC1CCCCC1)C(=O)/C=C/C(=O)c1ccc(OC)cc1O	Mcl1-Noxa inh 66 (no result: MCL1-BIM inh)
Cc1ccc2c(c1)c1c3n2CCCNC3CCC1 (configuration not stated)	Mcl1-Bid inh 63
O=C(CN(C(=O)c1csnn1)c1ccc(Cl)cc1)NCc1ccc2c(c1)OCO2	none (no result: Mcl1-Bid inh, eIF4E-4G inh, 14-3-3 Bad inh, Mcl1-Noxa inh, Bim-Mcl-1)
Cn1cc(/C=N/NC(=O)c2cc3cc(Br)ccc3o2)c2ccccc21	none (no result: Bim-Mcl-1)
COc1cc(C2Nc3cccc4cccc(c34)N2)ccc1O	none (no result: Mcl1-Bid inh, eIF4E-4G inh, 14-3-3 Bad inh, Mcl1-Noxa inh, Bim-Mcl-1)
N=c1n(CCCOc2ccccc2Cl)c2ccccc2n1CC(N)=O	none (no result: Bim-Mcl-1)
Cc1ccnc2nc(C(=O)OCC(=O)N(CC(C)C)C3CCS(=O)(=O)C3)nn12 (configuration not stated)	none (no result: Mcl1-Bid inh, eIF4E-4G inh, 14-3-3 Bad inh, Mcl1-Noxa inh, Bim-Mcl-1)
Cc1ccc(-n2sc3ccccc3c2=O)cc1	eIF4E-4G inh 45
O=C(CSc1nc(-c2ccc(F)cc2)nc2c1Cc1ccccc1O2)Nc1cccc(C(=O)O)c1	eIF4E-4G inh 63, 14-3-3 Bad inh 95 (no result: MCL1-BIM inh)
CCOC(=O)c1sc(NC(=O)CSc2n[nH]c(-c3ccccc3)n2)c(C#N)c1C	none
O=C(NCCN1CCOCC1)c1cc(Cl)ccc1[N+](=O)[O-]	Bim-Mcl-1 73
COc1cc(CO)c(Br)cc1OCC(N)=O	14-3-3 Bad inh 81.9
CC(=O)c1ccc(NC(=O)Cn2c3ccccc3c3nc(=O)cc(C)n32)cc1	none (no result: Bim-Mcl-1)
CSc1ccccc1NC(=O)CN(C)Cc1cccc(Cl)c1	14-3-3 Bad inh 72
COc1ccccc1OC(=O)Nc1ccc(Cl)cc1	MCL1-BIM inh 47 (no result: Mcl1-Bid inh, eIF4E-4G inh, 14-3-3 Bad inh, Mcl1-Noxa inh, Bim-Mcl-1)
CS(=O)(=O)c1ccc(C(=O)Nc2ccc(N3CCCC3)cc2)c(Cl)c1	Mcl1-Noxa inh 67
CS(=O)(=O)N(CC(=O)NCc1ccncc1)C1CCCCC1	none
COc1ccc2[nH]c3c(=O)n(Cc4ccc(C(=O)N5CCCCCC5)cc4)c(=S)[nH]c3c2c1	Mcl1-Noxa inh 59.7
O=C1N=C(c2ccccc2)S/C1=C\c1cccs1	Mcl1-Noxa inh 72.4
O=C(N/N=C/c1cc([N+](=O)[O-])ccc1N1CCNCC1)c1ccc([N+](=O)[O-])cc1	none
CCC(=O)N1CCN(c2ccc(NC(=O)COc3ccccc3Cl)cc2)CC1	none
C=CCNc1nc(C)c(C(C)=O)cc1C#N	none
Cc1ccc(S(=O)(=O)N2CCOCC2)cc1C(=O)O	none
CCN(C(=O)CSc1nnc(SC(C)C)s1)C1CCS(=O)(=O)C1 (configuration not stated)	none (no result: Mcl1-Bid inh, eIF4E-4G inh, 14-3-3 Bad inh, Mcl1-Noxa inh, Bim-Mcl-1)
Clc1nssc1=Nc1ccccc1	eIF4E-4G inh 50.6 (no result: MCL1-BIM inh)
COc1ccc(OC)c(NC(=O)CCN2CC(C)CC(C)C2)c1 (configuration not stated)	none (no result: Mcl1-Bid inh, eIF4E-4G inh, 14-3-3 Bad inh, Mcl1-Noxa inh, Bim-Mcl-1)
CN1CCc2c(sc(NC(=O)c3ccco3)c2C(N)=O)C1	none (no result: Mcl1-Bid inh, eIF4E-4G inh, 14-3-3 Bad inh, Mcl1-Noxa inh, Bim-Mcl-1)
O=S(=O)(NCc1ccc(Cl)cc1)c1cccc2cccnc12	none (no result: Bim-Mcl-1)
Cc1ccc(C)c(C(=O)COC(=O)CCCC(=O)Nc2cc(C(F)(F)F)ccc2Cl)c1	Mcl1-Bid inh 94
Cc1ccc(-n2c3c(c(=O)[nH]c2=O)C(NS(=O)(=O)c2ccc(Cl)cc2)(C(F)(F)F)C(=O)N3)cc1 (configuration not stated)	Mcl1-Noxa inh 54
